Consider 15 compounds from PubChem BioAssay (NCATS).

Assay [1] deals with Lysosomal acid glucosylceramidase (Homo sapiens) (UniProt P04062). Description: Glucocerebrosidase-p2 (AID 348; in the data active = potency below about 10 µM; also: potency is read from the fitted curve at half-maximal effect). The note with it: purified GBA, blue fluorogenic substrate, 40 min. Put shortly:
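Normal human glucocerebrosidase (0.2 nM) with blue fluorogenic substrate (80 uM final) in citrate/phosphate pH 5.9 with 10mM sodium taurocholate, 0.01% tween-20; 40 min RT, NaOH/glycine stop; fluorescence Ex 365/Em 440; AC50 from a titration from 0.6 nM upwards.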

Assay [2] in a line: AP1 Signaling Pathway (AID 357). Also: % is scaled to controls: 0 for no effect and ±100 for the full control effect. The note with it: ME-180 AP-1-bla reporter, EGF-induced, beta-lactamase ratio, 5 h; at 7.69 µM (top of the series) unless noted. Put shortly: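 Modulation of EGF-driven AP-1 transcription was assessed with a beta-lactamase reporter in ME-180 cells. Compound and EC50 EGF were co-incubated 5 hours at 37 °C before 2.5-hour CCF4 loading at room temperature and dual-emission reading.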

Assay [3] has as its target Cytochrome P450 1A2 (Homo sapiens) (UniProt P05177). Kind of assay: p450-cyp1a2 (AID 410; calls by dose curve; also: potency is read from the fitted curve at half-maximal effect;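 as to activity change, negative = inhibition: -100% = full effect of reference inhibitor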). The note with it: recombinant CYP1A2, luciferin-ME demethylation, luminescence; series mostly up to 11.4 µM. The method in brief:
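Read-out is luminescence from luciferin produced by CYP1A2 demethylation of Luciferin-ME (100uM, at Km). Detection reagent stopped the 60 min NADPH-dependent reaction; signals were normalized to 57 uM furafylline.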

A short description of assay [4]: NFAT Signaling Pathway (AID 444).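 Also: carbachol stimulus at about its EC50 of 1 µM final; % is scaled to controls: 0 for no effect and ±100 for the full control effect.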 The note with it: Jurkat NFAT-bla M1, carbachol, beta-lactamase ratio, 5 h; at 7.69 µM (top of the series) unless noted. The method in brief: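 Jurkat cells carrying an NFAT-driven β-lactamase reporter and co-transfected muscarinic M1 receptor were treated with compound plus carbachol (1 uM final, an EC50 level) for 5 h at 37 °C. CCF4 loading followed for 1 h at RT; 460/530 nm ratio gave %activity.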

Assay [5] is described as follows: Stat Signaling Pathway (AID 446).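 Also: ME-180 cervical cancer cells given 40 pM IL-6 alongside compound; SIE-controlled beta-lactamase reporter measured as 460/530 nm FRET emission ratio; % is scaled to controls: 0 for no effect and ±100 for the full control effect.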 The note with it: ME-180 (cervical carcinoma) SIE beta-lactamase reporter, IL-6 stimulated, 5 h; at 7.69 µM (top of the series) unless noted. The method in brief:
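Emission at 460 and 530 nm (excitation 405 nm) reports SIE-controlled beta-lactamase in ME-180 cells. Cells received compound with 40 pM IL-6 for 5 hrs at 37 C; data scaled between 300 pM IL-6 and 125 nM JAK-inhibitor controls.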

Assay [6] deals with Glucocorticoid receptor (Homo sapiens) (UniProt P04150). Kind of assay: GR-GFP Redistribution (AID 450;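 active = compounds whose dose series gives a full or clear partial fitted curve of increased nuclear translocation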; also: potency is read from the fitted curve at half-maximal effect). To be noted: U2OS GR-GFP nuclear translocation, laser cytometry, 2 h.
Sequence of Glucocorticoid receptor (Homo sapiens) (P04150 whole entry, looked up, the tested form may be a part): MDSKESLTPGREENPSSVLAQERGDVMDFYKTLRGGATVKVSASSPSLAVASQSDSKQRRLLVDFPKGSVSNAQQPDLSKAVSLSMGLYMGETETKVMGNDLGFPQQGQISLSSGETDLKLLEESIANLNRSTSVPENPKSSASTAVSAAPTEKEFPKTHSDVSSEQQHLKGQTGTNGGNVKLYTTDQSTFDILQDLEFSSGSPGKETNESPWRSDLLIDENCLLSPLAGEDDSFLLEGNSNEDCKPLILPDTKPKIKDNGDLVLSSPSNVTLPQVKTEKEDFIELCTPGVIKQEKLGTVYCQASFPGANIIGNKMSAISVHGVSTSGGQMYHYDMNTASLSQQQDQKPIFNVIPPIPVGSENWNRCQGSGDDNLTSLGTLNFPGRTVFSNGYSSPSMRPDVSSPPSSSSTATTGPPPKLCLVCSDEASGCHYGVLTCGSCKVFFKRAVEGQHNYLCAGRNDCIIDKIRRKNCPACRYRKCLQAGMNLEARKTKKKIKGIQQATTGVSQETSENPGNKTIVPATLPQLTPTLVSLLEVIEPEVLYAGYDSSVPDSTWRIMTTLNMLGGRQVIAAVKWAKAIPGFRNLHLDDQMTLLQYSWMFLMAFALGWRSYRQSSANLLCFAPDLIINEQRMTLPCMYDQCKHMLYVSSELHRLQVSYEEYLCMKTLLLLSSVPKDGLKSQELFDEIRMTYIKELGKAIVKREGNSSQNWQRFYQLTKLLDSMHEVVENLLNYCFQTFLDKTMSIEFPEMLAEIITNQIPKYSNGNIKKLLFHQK
Assay [7] shares this target. Description: GR-EFC Redistribution (AID 451; calls by dose curve; also: potency is read from the fitted curve at half-maximal effect). To be noted: CHO-K1 GR-EFC translocation, beta-gal luminescence, 2 h. The method in brief: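 CHO-K1 cells stably expressing nuclear-localized β-gal enzyme acceptor and GR fused C-terminally to the enzyme donor fragment; ligand-driven nuclear translocation restores β-gal by complementation. Compounds titrated up to 46 uM final, 2 h at 37 °C; luminescence read.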

In assay [8] the target is Mitogen-activated protein kinase 10 (Mus musculus) (UniProt Q61831). Description: JNK3 AlphaScreen Assay (AID 530).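 Also: kinase came from lysate of stimulated human HepG2 cells; % is scaled to controls: 0 for no effect and ±100 for the full control effect.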 The note with it: JNK3 lysate, c-Jun phosphorylation; series mostly up to 11.4 µM. The method in brief: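 Biotinylated GST-cJun(1-79) served as substrate for JNK3 in HepG2 lysates stimulated with IL-1beta and TNF-alpha. ATP was 10 uM final, pH 7.6. Ser73 phosphorylation was quantified by AlphaScreen (680 nm excitation).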

The target in assay [9] is 3',5'-cyclic-AMP phosphodiesterase 4B (Homo sapiens) (UniProt Q07343). Kind of assay: qHTS Assay for Inhibitors of PDE-IV (AID 607; active = well fitted activation curve with a large enough effect in the main read-out, with a control signal flat, not every such curve was filed as active; also: % of control where 0% means no effect). To be noted: HEK293 ACTOne CNG channel cells, membrane potential fluorescence; series mostly up to 22.9 µM. Put shortly:
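The readout is membrane depolarisation from a cAMP-sensing CNG channel, detected with a potential dye at ex 535/em 590. Cells were HEK293-derived (endogenous PDE-IV) at 1000 cells/well, titrated up to 22.9 uM final.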
On the technique in general: In qHTS, concentration-response curves come from the screen itself.

The target of assay [10] is Cytochrome P450 2C19 (Homo sapiens) (UniProt P33261). Kind of assay: qHTS Assay for Inhibitors and Substrates of Cytochrome P450 2C19 (AID 899; active = well fitted inhibition curve with a large enough effect; also: nearly all actives have a fitted effect of over 60% in size; also: potency is read from the fitted curve at half-maximal effect). The note with it: recombinant CYP2C19, luciferin-H EGE luminescence; series mostly up to 11.4 µM. The method in brief:
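In 50mM KPO4, the reaction held 5nM enzyme and KM-level (10uM) Luciferin-H EGE; it ran 60 min at 37C after NADPH regeneration and a 10 min compound preincubation. Luminescence values were scaled to 57uM ketoconazole as complete inhibition.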

In assay [11] the target is Cytochrome P450 2D6 (Homo sapiens) (UniProt P10635). Description: qHTS Assay for Inhibitors and Substrates of Cytochrome P450 2D6 (AID 891; active = well fitted inhibition curve with a large enough effect; also: nearly all actives have a fitted effect of over 60% in size; also: potency is read from the fitted curve at half-maximal effect). To be noted: recombinant CYP2D6, luciferin-ME EGE luminescence; series mostly up to 11.4 µM. The method in brief: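 Luminescent read-out of luciferin formed by 5 nM human CYP2D6 demethylating 30 uM Luciferin-ME EGE (Km level) over 60 min at room temperature after NADPH regeneration addition. Data normalized to full inhibition by 1.43 uM quinidine.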
Sequence of Cytochrome P450 2D6 (Homo sapiens) (P10635 whole entry, looked up): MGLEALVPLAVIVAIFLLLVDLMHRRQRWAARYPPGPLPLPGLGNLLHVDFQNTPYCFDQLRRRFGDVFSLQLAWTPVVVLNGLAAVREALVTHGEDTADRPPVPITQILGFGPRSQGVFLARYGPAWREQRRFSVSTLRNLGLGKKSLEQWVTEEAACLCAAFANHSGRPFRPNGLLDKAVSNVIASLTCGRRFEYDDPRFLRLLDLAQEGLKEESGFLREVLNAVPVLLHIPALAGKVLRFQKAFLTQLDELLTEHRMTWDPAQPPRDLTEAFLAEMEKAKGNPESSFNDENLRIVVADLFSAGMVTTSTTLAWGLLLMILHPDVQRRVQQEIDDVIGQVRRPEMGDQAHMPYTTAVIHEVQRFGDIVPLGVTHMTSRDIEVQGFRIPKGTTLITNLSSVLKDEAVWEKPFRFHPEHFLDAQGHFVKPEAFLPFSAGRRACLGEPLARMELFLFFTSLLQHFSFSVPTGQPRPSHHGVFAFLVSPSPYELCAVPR

A number with no mark means an inactive call. Results filed as inconclusive are left out. Active and inactive are the calls of the source. Unless noted, calls follow the shape of the dose curve; as a rule, active = well fitted curve in either direction with a large enough effect (not every such curve was filed as active); inconclusive = small, poorly fitted or top-dose-only effect, or another doubt; inactive = flat fitted curve, though single readings scatter. Some results are limits rather than exact numbers.

Sequence of Lysosomal acid glucosylceramidase (Homo sapiens) (P04062 whole entry, looked up): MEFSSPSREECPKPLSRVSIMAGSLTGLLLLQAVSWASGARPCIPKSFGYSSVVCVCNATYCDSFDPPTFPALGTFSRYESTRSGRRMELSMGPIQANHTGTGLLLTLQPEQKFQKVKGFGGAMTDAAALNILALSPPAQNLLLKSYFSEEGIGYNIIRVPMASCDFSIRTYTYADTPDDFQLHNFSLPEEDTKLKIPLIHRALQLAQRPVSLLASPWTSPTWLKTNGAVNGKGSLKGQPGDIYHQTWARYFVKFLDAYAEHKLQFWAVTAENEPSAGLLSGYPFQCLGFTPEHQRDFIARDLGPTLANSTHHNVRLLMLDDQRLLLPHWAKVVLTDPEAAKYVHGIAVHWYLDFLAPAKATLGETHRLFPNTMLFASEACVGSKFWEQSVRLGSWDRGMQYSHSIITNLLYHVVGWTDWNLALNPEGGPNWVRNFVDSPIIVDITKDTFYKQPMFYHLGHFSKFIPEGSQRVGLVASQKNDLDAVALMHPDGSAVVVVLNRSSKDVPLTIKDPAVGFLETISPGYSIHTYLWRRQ
Sequence of 3',5'-cyclic-AMP phosphodiesterase 4B (Homo sapiens) (Q07343 whole entry, looked up): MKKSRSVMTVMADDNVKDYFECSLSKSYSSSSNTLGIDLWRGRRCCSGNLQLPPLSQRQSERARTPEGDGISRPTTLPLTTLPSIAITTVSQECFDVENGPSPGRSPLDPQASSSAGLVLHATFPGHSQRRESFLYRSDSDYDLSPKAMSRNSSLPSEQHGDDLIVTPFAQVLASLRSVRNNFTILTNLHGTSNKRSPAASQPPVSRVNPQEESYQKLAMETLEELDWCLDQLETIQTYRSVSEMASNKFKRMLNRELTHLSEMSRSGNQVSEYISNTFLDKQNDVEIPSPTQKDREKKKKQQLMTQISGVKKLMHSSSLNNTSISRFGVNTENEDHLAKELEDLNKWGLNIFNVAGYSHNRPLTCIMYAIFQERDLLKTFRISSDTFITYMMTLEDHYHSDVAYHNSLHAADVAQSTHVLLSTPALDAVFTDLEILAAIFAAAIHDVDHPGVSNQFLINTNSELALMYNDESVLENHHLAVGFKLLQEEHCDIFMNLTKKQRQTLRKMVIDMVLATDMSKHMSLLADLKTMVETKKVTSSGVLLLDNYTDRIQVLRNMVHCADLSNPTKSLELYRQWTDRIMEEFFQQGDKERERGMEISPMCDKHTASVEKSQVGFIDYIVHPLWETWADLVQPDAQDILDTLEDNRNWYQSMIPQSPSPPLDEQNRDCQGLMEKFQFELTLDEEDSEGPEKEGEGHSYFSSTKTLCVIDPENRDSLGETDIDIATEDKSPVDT
Sequence of Cytochrome P450 2C19 (Homo sapiens) (P33261 whole entry, looked up): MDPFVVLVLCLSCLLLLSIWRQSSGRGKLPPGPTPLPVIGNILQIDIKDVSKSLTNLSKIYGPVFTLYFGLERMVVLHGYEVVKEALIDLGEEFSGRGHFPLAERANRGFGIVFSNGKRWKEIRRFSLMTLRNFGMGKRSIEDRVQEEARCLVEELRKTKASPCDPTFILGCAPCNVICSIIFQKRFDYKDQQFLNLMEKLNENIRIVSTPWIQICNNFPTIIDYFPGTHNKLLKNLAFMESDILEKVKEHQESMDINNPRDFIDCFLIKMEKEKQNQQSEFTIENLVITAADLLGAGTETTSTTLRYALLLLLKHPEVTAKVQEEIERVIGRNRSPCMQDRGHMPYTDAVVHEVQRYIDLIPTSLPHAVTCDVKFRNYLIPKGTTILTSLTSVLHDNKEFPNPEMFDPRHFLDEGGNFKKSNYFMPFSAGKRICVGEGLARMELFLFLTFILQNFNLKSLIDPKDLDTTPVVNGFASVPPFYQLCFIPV
Sequence of Cytochrome P450 1A2 (Homo sapiens) (P05177 whole entry, looked up): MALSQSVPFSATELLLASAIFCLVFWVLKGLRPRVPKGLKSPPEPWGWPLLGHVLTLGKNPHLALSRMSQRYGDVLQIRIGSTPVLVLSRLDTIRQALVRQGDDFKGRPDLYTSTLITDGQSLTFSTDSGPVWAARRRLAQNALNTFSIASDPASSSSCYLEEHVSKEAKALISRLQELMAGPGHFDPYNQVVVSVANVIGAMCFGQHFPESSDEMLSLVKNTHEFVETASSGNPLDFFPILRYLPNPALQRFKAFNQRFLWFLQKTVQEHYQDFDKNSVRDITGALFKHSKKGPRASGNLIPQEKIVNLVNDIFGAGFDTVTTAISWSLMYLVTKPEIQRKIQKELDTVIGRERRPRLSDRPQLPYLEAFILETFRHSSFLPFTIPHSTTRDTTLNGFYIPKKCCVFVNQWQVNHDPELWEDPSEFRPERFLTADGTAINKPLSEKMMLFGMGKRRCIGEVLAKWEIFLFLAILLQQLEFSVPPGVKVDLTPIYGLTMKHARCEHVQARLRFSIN

For `c1ccc2c(c1)c1ccccc1n2Cn1c2ccccc2c2ccccc21`, the Potency was more than 11.4 µM in [1]; 0.251 µM (active) in assay [3]; more than 46 µM in [6]; more than 9.22 µM in [7]; 0.398 µM (active) in [10]. The activity change, negative = inhibition in [2] is 10.8%; in assay [4], -5.02%. For the same compound, in [5], the activity, negative = inhibition is 8.5%. The Potency result in assay [8] and in assay [9] was “inactive” throughout.

In the case of `Cc1cn([C@H]2C[C@H](O)[C@@H](COC(N)=O)O2)c(=O)[nH]c1=O`, the values for the Potency in [1], in assay [6] and in assay [7] were more than 11.4 µM, more than 46 µM and more than 9.22 µM, respectively. Besides, the activity change, negative = inhibition in [2] was 2.02%; in [3] it was -14.6% [at 2.29 µM]; in assay [4], 0.228%. Besides, the activity, negative = inhibition in assay [5] was 6.97%. Moreover, the Potency result in [8], in assay [9] and in [11] was “inactive” in each case.

On to `Nc1ccc(S(=O)(=O)NCc2nccs2)cc1`, for which the Potency in assay [1] is more than 11.4 µM; in assay [6] it was more than 46 µM; in [7] it was more than 9.22 µM; in assay [10] it was 0.0794 µM (active). For the same compound, the activity change, negative = inhibition in assay [2] was -6.48%; in assay [3] it was -10.5% [at 2.29 µM]; in [4], 7.98%. In assay [5], the activity, negative = inhibition was -1.21%. The Potency entry in assay [8] and in assay [9] was “inactive” each time.

Turning to `c1ccc2c(CSCc3cccc4ccccc34)cccc2c1`, the Potency in assay [1] is more than 11.4 µM; in assay [3], 3.98 µM (active); in assay [6], more than 46 µM; in assay [7], more than 9.22 µM; in assay [10], 0.126 µM (active). In addition, the activity change, negative = inhibition in assay [2] was 6.44%; in assay [4] it was -28.7%. Also, the activity, negative = inhibition in assay [5] is 17.1%. Besides, the Potency entry in assay [8] and in assay [9] was “inactive” throughout.

Take `CC(C)(C)c1ccc(OCC(=O)O)c(Cl)c1`: the Potency was more than 11.4 µM in assay [1], more than 46 µM in [6] and more than 9.22 µM in assay [7]. Also, the activity change, negative = inhibition was -2.54% in assay [2] and 10.5% in assay [4]. The Potency result in assay [3], in [8], in assay [9] and in assay [10] was “inactive” each time. Further, the activity, negative = inhibition in [5] was -5.16%.

With `Nc1nc(Cl)cc(NCCO)n1`, the Potency in assay [1] is more than 11.4 µM; in assay [6], more than 46 µM; in assay [7], more than 9.22 µM. Besides, the activity change, negative = inhibition was -4.13% in assay [2] and 10.4% in [4]. For the same compound, the Potency entry in [3], in assay [8], in assay [9], in [11] and in assay [10] was “inactive” each time. The activity, negative = inhibition in assay [5] was 4.67%.

Consider `CC[C@H]1CN(C)[C@H]2Cc3c([nH]c4ccccc34)C(=O)C[C@H]1[C@H]2C(=O)OC`, for which the Potency was more than 11.4 µM in assay [1], more than 46 µM in [6] and more than 9.22 µM in assay [7]. For the same compound, the activity change, negative = inhibition is -2.14% in assay [2] and 11.7% in assay [4]. Besides, the Potency result in [3], in assay [8], in assay [9] and in assay [11] was “inactive” in each case. Besides, the activity, negative = inhibition in [5] is 8.84%.

In the case of `O=C(O)CSSCC(=O)O`, the Potency in assay [1] is more than 11.4 µM; in assay [6] it was more than 46 µM; in assay [7] it was more than 9.22 µM. Moreover, the activity change, negative = inhibition is 5.08% in [2] and 15.8% in assay [4]. Further, the Potency entry in assay [3], in [8], in [9], in assay [11] and in assay [10] was “inactive” in each case. Moreover, the activity, negative = inhibition in [5] is 17.7%.

Take `N#C[C@@H](N=Nc1ccccc1C(=O)O)C(N)=O`: the figures for the Potency in assay [1], in [6] and in assay [7] were more than 11.4 µM, more than 46 µM and more than 9.22 µM, respectively. In addition, the activity change, negative = inhibition was 9.26% in [2] and -8.71% in assay [4]. In addition, the Potency result in assay [3], in assay [8], in assay [9] and in assay [10] was “inactive” in each case. In addition, in assay [5], the activity, negative = inhibition is -29.4%.

As to `CC(CC(=O)O)(CC(=O)O)C(=O)O`, the results for the Potency in assay [1], in [6] and in assay [7] were more than 11.4 µM, more than 46 µM and more than 9.22 µM, respectively. In addition, the figures for the activity change, negative = inhibition in assay [2] and in assay [4] were -0.949% and 18.4%, respectively. For the same compound, the Potency result in [3], in [8], in assay [9], in assay [11] and in assay [10] was “inactive” throughout. Also, in assay [5], the activity, negative = inhibition is 9.05%.

Consider `N=C(N)SCc1ccc(Cl)cc1Cl` (tested in a mixture with another compound), for which the Potency in assay [1] is more than 11.4 µM; in [3], 3.98 µM (active); in assay [6], more than 46 µM; in [7] it was more than 9.22 µM; in assay [11] it was 3.16 µM (active). In addition, the activity change, negative = inhibition in assay [2] is 23.5%; in assay [4] it was -21.9%. Further, the activity, negative = inhibition in assay [5] is -9.66%. Further, the Potency result in [8] and in assay [9] was “inactive” throughout.

Consider `OCCN(CO)CO`, for which the Potency in assay [1] is more than 11.4 µM; in assay [6], more than 46 µM; in assay [7] it was more than 9.22 µM. The activity change, negative = inhibition in [2] was 6.19%; in assay [4], 13.5%. Besides, the Potency result in assay [3], in [8], in [9] and in assay [11] was “inactive” in each case. Moreover, the activity, negative = inhibition in assay [5] is 7.15%.

On to `CC(C)(CN)CN`, for which the Potency in assay [1] was more than 11.4 µM; in [6], more than 46 µM; in assay [7], more than 9.22 µM. In addition, the results for the activity change, negative = inhibition in assay [2] and in assay [4] were 0.738% and 2.82%, respectively. Further, the Potency entry in assay [3], in [8], in assay [9] and in [11] was “inactive” in each case. For the same compound, in assay [5], the activity, negative = inhibition is 0.176%.

For the compound `CN(Cc1cc(Cl)cc(Cl)c1O)Cc1c(O)ccc2ccccc12`, the Potency in assay [1] was more than 11.4 µM; in assay [3], 0.631 µM (active); in assay [6] it was more than 46 µM; in assay [7] it was more than 9.22 µM; in assay [11], 1.26 µM (active); in assay [10] it was 1.26 µM (active). The activity change, negative = inhibition in assay [2] is -8.51%; in [4], -4.41%. The activity, negative = inhibition in assay [5] is -1.99%. The Potency result in [8] and in assay [9] was “inactive” each time.

As for `Cc1cc(C(C)(C)C)cc(CNC2CCCCC2)c1O`, the Potency in [1] was more than 11.4 µM; in assay [3], 3.16 µM (active); in [6] it was more than 46 µM; in [7] it was more than 9.22 µM; in assay [11], 0.501 µM (active); in assay [10], 0.02 µM (active). In addition, the activity change, negative = inhibition was 8.19% in assay [2] and 22.7% in [4]. The activity, negative = inhibition in [5] was 10.5%. For the same compound, the Potency result in [8] and in assay [9] was “inactive” in each case.
